The record followed here is PubChem BioAssay (EPA / NIEHS).

Read-out in assay [1]: Macrophage colony-stimulating factor (MCSF), CSF1 (gene 1435)
Kind of assay: BSK_LPS_MCSF: BioMAP Diversity Plus: LPS Assay for Macrophage colony-stimulating factor (MCSF) Biomarker Activity (AID 2283083). The following applies: primary human HUVEC with PBMC; actives raise or lower the signal. An outline of the steps:
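HUVEC–PBMC co-culture, M-CSF measured by ELISA 24 h after chemical dosing. Fitted in both directions relative to DMSO as negative control; overt cytotoxicity assessed by SRB total-protein staining in parallel cultures.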

Read-out in assay [2]: Tissue Factor, F3 (gene 2152)
As to the kind of experiment: BSK_LPS_TissueFactor: BioMAP Diversity Plus: LPS Assay for Tissue Factor Biomarker Activity (AID 2283084). The following applies: primary human HUVEC with PBMC; actives raise or lower the signal. In outline:
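Human umbilical vein endothelial cells co-cultured with PBMC were dosed with compound. Cell-surface CD142 was measured by ELISA 24 h later. Activity was fitted bidirectionally against DMSO, with SRB total-protein staining in parallel cultures for cytotoxicity.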

Read-out in assay [3]: Tumor necrosis factor (Homo sapiens) (UniProt P01375)
Kind of assay: BSK_LPS_TNFa: BioMAP Diversity Plus: LPS Assay for Tumour Necrosis Factor alpha (TNFa) Biomarker Activity (AID 2283085). Particulars: primary human HUVEC with PBMC; actives raise or lower the signal. An outline of the steps:
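Human umbilical vein endothelial cells co-cultured with PBMC and stimulated with LPS. TNFa was measured by ELISA 24 h after chemical dosing, fitted bidirectionally relative to DMSO.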

Read-out in assay [4]: Vascular cell adhesion molecule 1 (VCAM1), VCAM1 (gene 7412)
As to the kind of experiment: BSK_LPS_VCAM1: BioMAP Diversity Plus: LPS Assay for Vascular cell adhesion molecule 1 (VCAM1) Biomarker Activity (AID 2283086). The following applies: primary human HUVEC with PBMC; actives raise or lower the signal. In outline:
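Human umbilical vein endothelial cells co-cultured with PBMC and stimulated with LPS; VCAM-1 measured by ELISA 24 h after dosing. Bidirectional curve fitting against DMSO baseline; cytotoxicity tracked in parallel by SRB total-protein staining.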

Read-out in the next assay: CD38, CD38 (gene 952)
Kind of assay: BSK_SAg_CD38: BioMAP Diversity Plus: SAg Assay for CD38 Biomarker Activity (AID 2283087). Particulars: primary human HUVEC with PBMC; actives raise or lower the signal. In outline:
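Human HUVEC plus PBMC co-culture stimulated with superantigen; CD38 measured by ELISA 24 h after chemical dosing. Fluorescence read-out, bidirectional fit against DMSO; cytotoxicity tracked in parallel by SRB and Alamar Blue.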

Read-out in a further assay: CD40, CD40 (gene 958)
As to the kind of experiment: BSK_SAg_CD40: BioMAP Diversity Plus: SAg Assay for CD40 Biomarker Activity (AID 2283088). The following applies: primary human HUVEC with PBMC; actives raise or lower the signal. An outline of the steps: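 HUVEC plus PBMC co-culture, superantigen-activated, with CD40 read by ELISA 24 h after dosing. Curves fitted in both directions against DMSO. Overt cytotoxicity checked by parallel SRB total-protein staining.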

Read-out in another assay: CD69, CD69 (gene 969)
As to the kind of experiment: BSK_SAg_CD69: BioMAP Diversity Plus: SAg Assay for CD69 Biomarker Activity (AID 2283089).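 On AC50: cell surface CD69 protein quantified by ELISA with fluorescence detection.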 Particulars: primary human HUVEC with PBMC; actives raise or lower the signal. An outline of the steps:
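Endothelial/PBMC co-culture; chemical added; 24 h incubation; CD69 ELISA with fluorescence detection; bidirectional fit vs DMSO.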

Read-out in assay [5]: Monocyte Chemoattractant Protein-1 (MCP1), CCL2 (gene 6347)
As to the kind of experiment: BSK_SAg_MCP1: BioMAP Diversity Plus: SAg Assay for Monocyte Chemoattractant Protein-1 (MCP1) Biomarker Activity (AID 2283090). Particulars: primary human HUVEC with PBMC; actives raise or lower the signal. In outline: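 MCP-1 levels in the endothelial–PBMC SAg co-culture were quantified by ELISA at 24 h post-dosing; both increases and decreases versus DMSO scored. Cytotoxicity monitored by SRB total protein in parallel cultures.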

Read-out in assay [6]: E-selectin (Homo sapiens) (UniProt P16581)
As to the kind of experiment: BSK_SAg_Eselectin: BioMAP Diversity Plus: SAg Assay for Eselectin Biomarker Activity (AID 2283091). Particulars: primary human HUVEC with PBMC; actives raise or lower the signal. An outline of the steps: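 Human umbilical vein endothelial cells co-cultured with peripheral blood mononuclear cells, SAg system. E-selectin is measured by ELISA 24 h after dosing and fitted bidirectionally against DMSO. Cytotoxicity is checked by SRB staining of parallel cultures.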

The nature of assay [7]: BSK_SAg_PBMCCytotoxicity: PBMC Cytotoxicity Assessment in the BioMAP Diversity Plus: SAg Assay (AID 2283093).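 Further: PBMC viability measured as Alamar Blue reduction fluorescence at 546/580 nm; fitted both ways against DMSO so a hit may be loss or gain of signal.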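 On AC50: PBMC superantigen activated with SEB plus TSST-1 one hour after compound addition.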 Particulars: primary human HUVEC with PBMC. In outline: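 Human umbilical vein endothelial cells co-cultured with PBMC; PBMC (75,000/well) pre-treated with compound 1 h, then activated with SEB and TSST-1 (20 ng/mL final each) for 90 h. Alamar Blue added 6 h, fluorescence 546/580 nm; bidirectional fit versus DMSO.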

Read-out in assay [8]: Interleukin-8 (IL8), CXCL8 (gene 3576)
As to the kind of experiment: BSK_SAg_IL8: BioMAP Diversity Plus: SAg Assay for Interleukin-8 (IL8) Biomarker Activity (AID 2283094). Particulars: primary human HUVEC with PBMC; actives raise or lower the signal. In outline: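 Human umbilical vein endothelial cells co-cultured with PBMC, stimulated with superantigen; IL-8 measured by ELISA 24 h after chemical dosing. Bidirectional fitting versus DMSO; SRB staining in parallel cultures tracks cytotoxicity.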

A short description of assay [9]: BSK_SAg_Proliferation: Cell Proliferation Assessment in the BioMAP Diversity Plus: SAg Assay (AID 2283095). The following applies: primary human HUVEC with PBMC. In outline: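 Human umbilical vein endothelial cells co-cultured with PBMC; sulforhodamine B total-protein staining (0.1% SRB after 10% TCA fixation, absorbance 560 nm) at 96 h in sub-confluent culture. Fitted bidirectionally against DMSO.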

Assay [10] can be described thus: BSK_SAg_SRB: Viability Assessment in the BioMAP Diversity Plus: SAg Assay (AID 2283096).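 Further: cells read one day after compound addition; hits may be either gain or loss of signal compared with DMSO.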 Particulars: primary human HUVEC with PBMC. In outline: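 Endothelial/PBMC primary human co-culture; compound 24 h; fix 10% TCA, stain 0.1% SRB, A560; protein content as cytotoxicity proxy; bidirectional curve fit, DMSO = baseline.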
In assay [11] the target is human CYP2A6, CYP2A6 (gene 1548) (UniProt P11509). As to the kind of experiment: NVS_ADME_hCYP2A6: NovaScreen (NVS) CYP450-related Enzyme Activity (ADME) Assay for human CYP2A6 (AID 2283099; active means hit-call score of the fitted dose curve at least 0.9, where 1 is the maximum). In outline:
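Recombinant human CYP2A6 expressed in insect cells, cell-free; fluorogenic substrate turnover read by fluorescence intensity 0.5 h after dosing. Primary screen 10 uM in duplicate, then concentration-response up to 20 uM; acetonitrile as negative control.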

Read-out in assay [12]: Monokine induced gamma interferon (MIG), CXCL9 (gene 4283)
As to the kind of experiment: BSK_SAg_MIG: BioMAP Diversity Plus: SAg Assay for Monokine induced gamma interferon (MIG) Biomarker Activity (AID 2283092). Particulars: primary human HUVEC with PBMC; actives raise or lower the signal. In outline:
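Measures CXCL9 protein by ELISA in a human vascular primary-cell co-culture (umbilical vein endothelium with PBMC) 24 h after chemical addition. Activity is scored up or down from the DMSO control.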

In assay [13] the target is human CYP1A1, CYP1A1 (gene 1543) (UniProt P04798). Kind of assay: NVS_ADME_hCYP1A1: NovaScreen (NVS) CYP450-related Enzyme Activity (ADME) Assay for human CYP1A1 (AID 2283100; active means hit-call score of the fitted dose curve at least 0.9, where 1 is the maximum). An outline of the steps: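 Recombinant CYP1A1 with a fluorogenic substrate, cell-free, read 1 h after dosing; acetonitrile as negative control. Single-concentration screen at 10 uM in duplicate, then concentration-response up to 20 uM for chemicals meeting ~30% inhibition threshold.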

For assay [14], the target named is human CYP2B6, CYP2B6 (gene 1555) (UniProt P20813). Kind of assay: NVS_ADME_hCYP2B6: NovaScreen (NVS) CYP450-related Enzyme Activity (ADME) Assay for human CYP2B6 (AID 2283101; active means hit-call score of the fitted dose curve at least 0.9, where 1 is the maximum). An outline of the steps:
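Recombinant protein, specific fluorescent substrate, read at 1 h post-dosing. Primary: single 10 uM, duplicate; follow-up: concentration series. Activity = signal loss vs acetonitrile baseline, with positive and negative controls on every plate.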

For assay [15], the target named is human CYP2D6, CYP2D6 (gene 1565) (UniProt P10635). As to the kind of experiment: NVS_ADME_hCYP2D6: NovaScreen (NVS) CYP450-related Enzyme Activity (ADME) Assay for human CYP2D6 (AID 2283107; active means hit-call score of the fitted dose curve at least 0.9, where 1 is the maximum). In outline: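 Cell-free assay using recombinant human CYP2D6 expressed in insect cells, with a fluorogenic substrate read after 1 h. Primary screen in duplicate at 10 uM; actives followed up in concentration series. Loss of signal fitted relative to acetonitrile.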

Results filed as inconclusive are left out. Calls of active or inactive are those of the source. How the source made its calls, unless noted: active means hit-call score of the fitted dose curve at least 0.9, where 1 is the maximum; inactive means score below 0.9.

Sequence of E-selectin (Homo sapiens) (P16581 whole entry, looked up): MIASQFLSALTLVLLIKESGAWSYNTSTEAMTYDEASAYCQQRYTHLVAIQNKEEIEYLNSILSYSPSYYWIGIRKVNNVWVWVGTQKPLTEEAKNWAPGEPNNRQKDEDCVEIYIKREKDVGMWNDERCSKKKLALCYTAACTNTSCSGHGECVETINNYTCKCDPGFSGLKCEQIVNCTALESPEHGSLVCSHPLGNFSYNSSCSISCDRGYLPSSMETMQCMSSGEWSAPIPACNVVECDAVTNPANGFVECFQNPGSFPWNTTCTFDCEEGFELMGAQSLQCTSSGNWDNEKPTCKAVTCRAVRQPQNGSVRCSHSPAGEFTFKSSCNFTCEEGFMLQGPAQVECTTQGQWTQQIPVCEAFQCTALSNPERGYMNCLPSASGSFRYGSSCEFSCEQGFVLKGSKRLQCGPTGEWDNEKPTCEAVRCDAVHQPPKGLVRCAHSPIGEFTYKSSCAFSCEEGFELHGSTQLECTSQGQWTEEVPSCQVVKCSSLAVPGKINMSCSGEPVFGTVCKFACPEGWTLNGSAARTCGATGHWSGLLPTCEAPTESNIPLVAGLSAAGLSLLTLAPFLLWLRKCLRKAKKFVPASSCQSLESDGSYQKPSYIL
Sequence of human CYP2A6, CYP2A6 (gene 1548) (P11509 whole entry, looked up): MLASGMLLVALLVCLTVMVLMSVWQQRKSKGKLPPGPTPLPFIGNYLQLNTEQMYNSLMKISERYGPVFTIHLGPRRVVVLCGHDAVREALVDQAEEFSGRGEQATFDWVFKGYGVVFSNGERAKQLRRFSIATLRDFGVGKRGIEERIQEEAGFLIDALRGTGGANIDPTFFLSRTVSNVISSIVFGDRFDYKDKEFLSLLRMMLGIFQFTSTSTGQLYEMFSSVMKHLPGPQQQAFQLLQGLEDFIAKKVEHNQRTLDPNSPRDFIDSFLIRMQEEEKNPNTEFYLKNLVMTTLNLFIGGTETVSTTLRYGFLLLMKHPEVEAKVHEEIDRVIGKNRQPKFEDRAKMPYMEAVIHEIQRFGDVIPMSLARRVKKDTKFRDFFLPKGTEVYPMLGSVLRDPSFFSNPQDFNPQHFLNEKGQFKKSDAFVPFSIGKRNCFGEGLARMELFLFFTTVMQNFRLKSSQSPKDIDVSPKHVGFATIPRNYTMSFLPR
Sequence of Tumor necrosis factor (Homo sapiens) (P01375 whole entry, looked up): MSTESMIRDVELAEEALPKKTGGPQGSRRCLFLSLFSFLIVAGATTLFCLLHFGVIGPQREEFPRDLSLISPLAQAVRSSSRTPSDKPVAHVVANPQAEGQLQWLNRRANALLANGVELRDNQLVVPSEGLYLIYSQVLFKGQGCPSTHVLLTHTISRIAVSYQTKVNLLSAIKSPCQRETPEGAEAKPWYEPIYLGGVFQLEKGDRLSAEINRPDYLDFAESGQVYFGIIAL
Sequence of human CYP1A1, CYP1A1 (gene 1543) (P04798 whole entry, looked up): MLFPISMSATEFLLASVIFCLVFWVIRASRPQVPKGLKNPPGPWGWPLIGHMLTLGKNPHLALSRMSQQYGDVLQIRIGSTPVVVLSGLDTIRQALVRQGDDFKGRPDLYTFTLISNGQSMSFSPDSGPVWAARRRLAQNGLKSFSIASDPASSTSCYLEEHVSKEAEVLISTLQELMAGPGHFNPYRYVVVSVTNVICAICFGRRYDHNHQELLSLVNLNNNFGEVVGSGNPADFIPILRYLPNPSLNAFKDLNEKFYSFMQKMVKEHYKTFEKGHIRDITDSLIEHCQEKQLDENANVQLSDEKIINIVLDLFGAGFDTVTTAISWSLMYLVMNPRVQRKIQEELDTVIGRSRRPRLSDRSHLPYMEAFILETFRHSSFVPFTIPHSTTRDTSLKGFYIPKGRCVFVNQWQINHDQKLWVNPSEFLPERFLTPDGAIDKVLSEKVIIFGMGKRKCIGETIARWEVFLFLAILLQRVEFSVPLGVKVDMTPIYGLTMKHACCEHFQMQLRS
Sequence of human CYP2B6, CYP2B6 (gene 1555) (P20813 whole entry, looked up): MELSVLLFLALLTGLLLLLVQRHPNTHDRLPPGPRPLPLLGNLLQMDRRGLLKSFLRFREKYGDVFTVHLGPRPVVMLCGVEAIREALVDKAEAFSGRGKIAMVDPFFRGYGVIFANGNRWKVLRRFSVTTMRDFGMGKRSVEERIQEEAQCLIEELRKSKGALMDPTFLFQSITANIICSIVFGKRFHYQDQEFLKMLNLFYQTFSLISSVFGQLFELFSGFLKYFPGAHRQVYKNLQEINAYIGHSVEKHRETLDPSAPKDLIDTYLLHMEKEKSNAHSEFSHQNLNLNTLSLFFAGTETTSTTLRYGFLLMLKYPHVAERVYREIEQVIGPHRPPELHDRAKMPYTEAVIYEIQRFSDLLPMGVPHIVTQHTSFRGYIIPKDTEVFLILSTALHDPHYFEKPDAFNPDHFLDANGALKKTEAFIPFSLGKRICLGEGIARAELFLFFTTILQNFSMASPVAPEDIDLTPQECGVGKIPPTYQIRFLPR
Sequence of human CYP2D6, CYP2D6 (gene 1565) (P10635 whole entry, looked up): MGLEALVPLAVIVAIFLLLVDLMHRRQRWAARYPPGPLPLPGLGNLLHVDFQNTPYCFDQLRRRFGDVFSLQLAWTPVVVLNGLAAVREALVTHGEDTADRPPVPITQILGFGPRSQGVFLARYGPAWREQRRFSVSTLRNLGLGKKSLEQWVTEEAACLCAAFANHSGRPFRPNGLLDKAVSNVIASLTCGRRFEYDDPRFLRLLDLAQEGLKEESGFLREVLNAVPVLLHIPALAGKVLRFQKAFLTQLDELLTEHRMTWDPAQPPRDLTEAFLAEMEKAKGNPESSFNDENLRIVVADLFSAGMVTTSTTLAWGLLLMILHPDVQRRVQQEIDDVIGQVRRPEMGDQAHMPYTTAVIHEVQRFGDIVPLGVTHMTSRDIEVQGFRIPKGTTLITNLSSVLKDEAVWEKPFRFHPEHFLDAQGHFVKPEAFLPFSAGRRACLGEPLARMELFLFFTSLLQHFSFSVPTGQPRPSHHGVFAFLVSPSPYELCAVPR

Turning to `CC1=CC(=O)CC(C)(C)C1`, the outcome in [1] is “inactive”; in [2], “inactive”; in assay [3], “inactive”; in assay [4], “inactive”; with CD38, CD38 (gene 952) it was “inactive”; with CD40, CD40 (gene 958), “inactive”. Besides, the outcome with CD69, CD69 (gene 969) was “inactive”; in assay [5], “inactive”; in assay [6] it was “inactive”; in assay [7] it was “inactive”; in assay [8], “inactive”; in [9] it was “inactive”. The result in assay [10] and in assay [11] was inactive.
For the compound `CC(C)=CCC/C(C)=C/CO`, the outcome in assay [1] is “inactive”; in assay [2], “inactive”; in assay [3] it was “inactive”; in [4], “inactive”; with CD40, CD40 (gene 958) it was “inactive”; with CD69, CD69 (gene 969) it was “inactive”. The result in [5], in assay [6], in [12], in assay [7], in assay [8] and in [9] was inactive. Also, the outcome in assay [10] was inactive.
In general, AC50 refers to the concentration giving half of the maximal activity seen. Regarding `CN(C)c1ccc(Cc2ccc(N(C)C)cc2)cc1`, the outcome was “inactive” in [1]; “inactive” in assay [2]; “inactive” in assay [3]; “inactive” in assay [4]; “inactive” in the assay with CD40, CD40 (gene 958); “inactive” in the assay with CD69, CD69 (gene 969). Also, the outcome in assay [5], in assay [6], in assay [7], in assay [8], in [10] and in assay [11] was inactive. The compound was classed as inactive in assay [13]. Further, the results for the AC50 in assay [9] and in assay [14] were 30.9 µM (active) and 1.02 µM (active), respectively.
Consider `Clc1nc(Cl)c(Cl)c(Cl)c1Cl`, for which the AC50 in assay [1] is 32.2 µM (active); in [2], 33.1 µM (active); in assay [3], 31.7 µM (active); in assay [4], 32.3 µM (active); with CD40, CD40 (gene 958), 30 µM (active); with CD69, CD69 (gene 969) it was 26.3 µM (active). Moreover, the AC50 in [5] is 31.4 µM (active); in assay [6] it was 25.1 µM (active); in [8] it was 14.4 µM (active); in assay [9] it was 23.3 µM (active). In addition, the outcome in [7] and in [10] was inactive.
In the case of `CCOc1cccc(-n2cc(C(=O)N3CCN(c4cc(C(=O)O)c5ccccc5c4)CC3)nc2-c2ccc(C)cc2)c1`, the AC50 in [1] was 23.2 µM (active); in assay [2], 19.2 µM (active); in [3], 20.9 µM (active); in [4] it was 14.2 µM (active); with CD40, CD40 (gene 958), 13.6 µM (active); in the assay with CD69, CD69 (gene 969) it was 21.7 µM (active). For the same compound, the AC50 in [5] was 28.3 µM (active); in [6], 19.2 µM (active); in assay [7], 26.9 µM (active); in assay [8] it was 11.4 µM (active); in [9] it was 24.6 µM (active); in assay [10] it was 14.1 µM (active).
With `C1N2CN3CN1CN(C2)C3`, the outcome in [1] is “inactive”; in assay [2] it was “inactive”; in assay [3], “inactive”; in assay [4] it was “inactive”; with CD40, CD40 (gene 958) it was “inactive”; with CD69, CD69 (gene 969) it was “inactive”. Besides, the outcome in [5], in assay [6], in assay [7], in assay [8], in [9] and in assay [10] was inactive.
As for `CC(C)=CCCC(C)=CC=O`, the outcome in [1] was “inactive”; in assay [2] it was “inactive”; in assay [3] it was “inactive”; in the assay with CD40, CD40 (gene 958), “inactive”; with CD69, CD69 (gene 969) it was “inactive”; in assay [5] it was “inactive”. Besides, the outcome in assay [6], in assay [7], in assay [8], in assay [9], in [10] and in assay [11] was inactive. Further, the AC50 in [4] is 33.7 µM (active).
As to `CC(C)CCO`, the outcome is “inactive” in assay [1]; “inactive” in assay [2]; “inactive” in [3]; “inactive” in assay [4]; “inactive” with CD40, CD40 (gene 958); “inactive” with CD69, CD69 (gene 969). Also, the outcome in assay [5], in assay [6], in assay [7], in assay [8], in [9] and in assay [10] was inactive.
In the case of `CCOC(=O)COc1ccc2c(c1)CC(NCC(O)c1cccc(Cl)c1)CC2` (configuration not stated), the AC50 in assay [1] was 34.5 µM (active); in assay [4] it was 31.3 µM (active); with CD40, CD40 (gene 958) it was 28.8 µM (active); in the assay with CD69, CD69 (gene 969), 18.3 µM (active); in [5] it was 27.7 µM (active); in [7], 27.2 µM (active). Further, the AC50 is 18.3 µM (active) in [8], 31.7 µM (active) in assay [9], 27.2 µM (active) in assay [10] and 2.51 µM (active) in assay [15]. Besides, the outcome in assay [2], in assay [3], in [6] and in assay [13] was inactive.
